Shown are actives, neighbours in structure and some others; about 3.1% of the full set was active somewhere.
BoNT F protease = blocks Botulinum neurotoxin F light chain protease; Multiplex microsphere protease cleavage assay, flow cytometry; inhibition, % at 10 µM; 360,000 tested, 0.22% active; AID 588497; in the data active means inhibition above about 35%, passing the limit was not always enough; inconclusive means no clear call, values can overlap the other calls
Autofluor counter = counter-screen for toxin protease inhibitors: compound fluorescence. compound autofluorescence counterscreen, microsphere flow cytometry; hits give high values. fluorescence intensity (no concentration beside the values). 360,000 tested, 3.1% active. AID 624483; in the data active means fluorescence intensity above about 16000; inconclusive means no clear call, values can overlap the other calls
BoNT A protease = blocks Botulinum neurotoxin A light chain protease; 360,000 tested, 0.17% active; inhibition, % at 10 µM; multiplex microsphere protease substrate cleavage, flow cytometry
SSB-PriA inh = blocks PriA binding to SSB C-terminal tail; inhibition, % at 33 µM; 430,000 tested, 0.6% active; AlphaScreen SSBct-PriA binding, biotinylated peptide; AID 1272365; in the data active means inhibition mostly above about 37%, no sharp cut-off; inactive means mostly below about 20%
Anthrax LF prot = inhibitors of Bacillus anthracis lethal factor protease. P15917. multiplex microsphere protease cleavage assay, LF. inhibition, % at 10 µM. 360,000 tested, 0.12% active. AID 588501
Each line names hits and unclear results; the compound was inactive in the other large screens. Unless noted, no stated cut-off is given here; in the data, active means inhibition above about 30%; inconclusive means no clear call, values can overlap the other calls; inactive means below that.

Cc1cc(C)c(NN=c2c(=O)c3ccccc3c2=O)c(C)c1	Autofluor counter 16485
COCCCN(C(C)=O)c1nc(-c2ccccc2)cs1	Autofluor counter 21845, BoNT A protease inconclusive
O=C(CCc1ccccc1)Nn1cnc2c(cnn2-c2cccc(Cl)c2)c1=O	none (no result: BoNT F protease, Autofluor counter, BoNT A protease, Anthrax LF prot)
CC(=O)N1CCc2cc(NC(=O)c3ccc(C)cc3)ccc21	Autofluor counter 21491
CC1CCc2sc(C(=O)NCc3ccc(F)cc3)cc2C1 (stereo unspecified)	Autofluor counter 24108, BoNT A protease inconclusive
O=[N+]([O-])c1ccc(/C=N/Nc2ccnc3cc(Cl)ccc23)o1	none (no result: SSB-PriA inh)
Cn1cnnc1SCC(=O)N(Cc1ccc2c(c1)OCO2)C1(C(=O)NC2CCCCC2)CCCC1	Autofluor counter 22413
Cc1cc(Cl)c(S(=O)(=O)NC(C(=O)O)c2ccccc2)cc1OCC(N)=O (stereo unspecified)	none
Cc1ccc(-c2csc(=S)n2CC(=O)OCC(=O)NC(C)C(C)C)cc1 (stereo unspecified)	Autofluor counter 16450
Nn1c(SC/C=C/c2ccccc2)nnc1-c1ccccn1	SSB-PriA inh 90
COC(=O)c1cnn2c(C)c(Cc3cccc(F)c3)c(C)nc12	none
CC(C)C(=O)Nc1nnc(CSCc2ccccc2F)s1	none
COc1ccc(CCNC(=O)Cn2nnc(-c3cccc(OC)c3OC)n2)cc1OC	Autofluor counter 22884
Fc1ccc(Nc2nc(N3CCOCC3)nc(N3CCOCC3)n2)cc1	none
CCCN(CCC)S(=O)(=O)c1ccc(NC(=O)Cc2cccs2)cc1	Autofluor counter 25405, BoNT A protease inconclusive
Oc1ccccc1C(=S)N1CCCCCC1	Autofluor counter 19817
O=C(Cn1nnc(-c2cccs2)n1)N1CCc2ccccc2C1	Autofluor counter 21633
N#Cc1c(N)c(C(=O)c2ccccc2)n2c1CCC2	Autofluor counter 23949
COc1ccc(C(=O)NN=C(C)CC(=O)Nc2ccc(Cl)cn2)cc1	none (no result: BoNT F protease, Autofluor counter, BoNT A protease, Anthrax LF prot)
Cc1cc(Cl)c(S(=O)(=O)N2CCCC2)cc1OCC(=O)NC1CCCCC1	Autofluor counter 20066, BoNT A protease inconclusive
Cc1cc(N2CCCC2)nc(Nc2ccc(NS(=O)(=O)c3ccc(Cl)cc3)cc2)n1	none (no result: BoNT F protease, Autofluor counter, BoNT A protease, Anthrax LF prot)
COc1cccc(-c2nc(CS(=O)(=O)CC(=O)NCCC(C)C)c(C)o2)c1	none
COc1cc(C(=O)N2CCC(NC(=O)C(Cc3ccccc3C)NC(C)=O)CC2)cc(OC)c1OC (stereo unspecified)	Autofluor counter 21354, BoNT A protease inconclusive
O=C(COC(=O)c1cc(S(=O)(=O)N2CCCCC2)ccc1Cl)NC1CCCCC1	none (no result: SSB-PriA inh)
Cn1c(=O)oc2cc(S(=O)(=O)N3CCN(c4cccc(Cl)c4)CC3)ccc21	Autofluor counter 22890
O=C(CSc1nnc(CNc2ccc(F)cc2)o1)N1CCN(C(=O)c2ccco2)CC1	none
Cc1ccc(S(=O)(=O)N2CCC(C(=O)OCCOc3cccc(C)c3)CC2)cc1	none
O=C(NCC1CCN(c2cnccn2)CC1)C(=O)Nc1cccc(N2CCCCC2=O)c1	none (no result: BoNT F protease, Autofluor counter, BoNT A protease, Anthrax LF prot)
CCN1CCCc2cc(CCNC(=O)NC(C)(C)C)ccc21	SSB-PriA inh 44.0 (no result: BoNT F protease, Autofluor counter, BoNT A protease, Anthrax LF prot)
Cc1cc(Oc2ccc(=O)n(C)n2)nc(Oc2ccc(=O)[nH]n2)n1	none
CC(=O)c1cc2c(cc1NS(=O)(=O)c1ccccc1)OCO2	Autofluor counter 20902
COc1ccc(C2SCC(=O)Nc3c2c(C)nn3C2CCOC(C)(C)C2)cc1OC (stereo unspecified)	Autofluor counter 23587, BoNT A protease inconclusive
COc1ccc(-n2c(SCC(=O)NC3CCCCC3)nc3ccsc3c2=O)cc1	Autofluor counter 21037, BoNT A protease inconclusive
CC1(C)Cc2cccc(OCc3ccc(C(=O)Nc4cccc(Cl)c4Cl)cc3)c2O1	none (no result: BoNT F protease, Autofluor counter, BoNT A protease, Anthrax LF prot)
COc1ccccc1Oc1cc(C#N)c(C#N)cc1-n1nnc2ccccc21	Autofluor counter 22329
O=C(Nc1cccc(-c2nc3ccccc3[nH]c2=O)c1)c1cccs1	none (no result: BoNT F protease, Autofluor counter, BoNT A protease, Anthrax LF prot)
Cc1cc(Cl)c(S(=O)(=O)NCc2cccnc2)cc1OCC(=O)NC1CCCCC1	none
O=C(c1ccco1)N1CCN(C(=O)c2nn3cccnc3c2Cl)CC1	Autofluor counter 22749
O=C(NCc1ccc(F)cc1)c1ccc(Cn2cnc3ccccc32)o1	none (no result: BoNT F protease, Autofluor counter, BoNT A protease, Anthrax LF prot)
COc1ccc(C)cc1S(=O)(=O)N1CC(c2nc(C3CC3)no2)C1	none (no result: BoNT F protease, Autofluor counter, BoNT A protease, Anthrax LF prot)
CCC(C)(C(=O)NC1CCCCC1)N(CC1CCCO1)C(=O)c1ccccn1 (stereo unspecified)	Autofluor counter 25517
CCNC(=O)ON=C(C)c1sc(-c2ccccc2)nc1C	none (no result: BoNT F protease, Autofluor counter, BoNT A protease, Anthrax LF prot)
O=C(CSC1=Nc2cccnc2Nc2ccccc21)Nc1cc(Cl)ccc1Cl	none (no result: BoNT F protease, Autofluor counter, BoNT A protease, Anthrax LF prot)
O=C1/C(=C\c2ccc(Cl)c(Cl)c2)N2CCC1CC2	BoNT F protease inconclusive, Anthrax LF prot 32
O=C(NCC(c1ccco1)N1CCCC1)c1cccc(NS(=O)(=O)c2ccccc2)c1 (stereo unspecified)	Autofluor counter 16491
CC(C)CNC(=O)c1noc2c1CCCC2	none
COc1cc(=O)[nH]c(SCc2c(F)c(F)c(F)c(F)c2F)n1	Autofluor counter 18910
CCc1nnc(NC(=O)c2ccc(Cl)nc2)s1	none
CCOC(=O)c1c(NC(=O)COc2ccccc2)sc2nc(C)cc(C)c12	none (no result: BoNT F protease, Autofluor counter, BoNT A protease, Anthrax LF prot)
O=C(Nc1ccc2ncsc2c1)c1sc2ccccc2c1Cl	none (no result: BoNT F protease, Autofluor counter, BoNT A protease, Anthrax LF prot)
Cc1c(Cl)ccc2sc(NC(=O)c3cc4ccccc4oc3=O)nc12	none (no result: BoNT F protease, Autofluor counter, BoNT A protease, Anthrax LF prot)
CCCC(=O)N1CCN(C2=NS(=O)(=O)c3ccccc32)CC1	Autofluor counter 23423, BoNT A protease inconclusive
Cc1ccc(N=C2C(=S)N(c3ccc(C)cc3)C(=N)N2N=Cc2ccc(Cl)cc2)cc1	none (no result: BoNT F protease, Autofluor counter, BoNT A protease, Anthrax LF prot)
Nc1nc2ccc([N+](=O)[O-])c(N)c2s1	SSB-PriA inh 55
O=C(NC1CCCC1)c1csc2c1CCCC2	Autofluor counter 19286
COc1ccc(C)cc1Nc1nc(C(=O)NCc2ccccn2)cs1	none (no result: BoNT F protease, Autofluor counter, BoNT A protease, Anthrax LF prot)
CC(=NCc1cccnc1)c1c(O)n(-c2ccccc2C)c(=O)[nH]c1=O	Autofluor counter 20266
COc1ccc(CNC(=O)Nc2cc(-n3cncn3)ncn2)cc1OC	none (no result: BoNT F protease, Autofluor counter, BoNT A protease, Anthrax LF prot)
CCOC(=O)c1c(C)c(C(=O)NCc2cccs2)c(C)n1C	Autofluor counter 17882
COc1ccc(S(=O)(=O)Nc2ccccc2C(=O)N2CCOCC2)cc1Cl	Autofluor counter 17400
CCc1ccc2nc3c(c(C(=O)O)c2c1)CCC3	Autofluor counter 22313
O=[N+]([O-])c1ccc(C=NNc2ccnc3cc(Cl)ccc23)o1	SSB-PriA inh 59 (no result: BoNT F protease, Autofluor counter, BoNT A protease, Anthrax LF prot)
Cc1ccc2nc(NC(=O)C3(c4cccs4)CCOCC3)sc2c1	none (no result: BoNT F protease, Autofluor counter, BoNT A protease, Anthrax LF prot)
CCOc1cc(-c2ccc(C)cc2)nc2ccc(C(=O)NCc3cccs3)cc12	none (no result: BoNT F protease, Autofluor counter, BoNT A protease, Anthrax LF prot)
O=C(O)CCc1ccc(-c2ccc(Cl)cc2)o1	none
COc1ccc2cc(C(=O)NCCCn3ccc4cccnc43)[nH]c2c1	none (no result: BoNT F protease, Autofluor counter, BoNT A protease, Anthrax LF prot)
CCN(CC)C(=O)C1=C(C)NC(=S)NC1c1cn(-c2ccccc2)nc1-c1ccc(Cl)cc1 (stereo unspecified)	Autofluor counter 23563
CC1CCN(c2nc3nonc3nc2N2CCC(C)CC2)CC1	Autofluor counter 21212, BoNT A protease inconclusive
